The entries come from a sample that favours hits as a whole.
HT1080-NT tox: qHTS for induction of synthetic lethality in tumor cells producing 2HG: qHTS for the HT-1080-NT fibrosarcoma cell line. HT-1080-NT fibrosarcoma viability, CellTiter-Glo ATP luminescence, 48 h. 360,000 compounds, 1.6% hits. Potency, µM (highest dose often 46.1 µM), for the others: at the top dose activity, negative = less viability, most hits filed as cytotoxic. AID 686970, 2013;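 note: NT is the 2HG producing partner of a matched IDH1 knockdown line; potency is the fitted concentration of half-maximal effect; 0% = DMSO-treated cells and -100% = media-only wells without cells; nearly all actives have a fitted effect of over 55% in size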
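HT-1080-NT fibrosarcoma cells (2HG-overproducing), 750 cells/well in RPMI with 5% FBS, dosed after 2 h and incubated 48 h at 37C. CellTiter-Glo luminescence normalized to DMSO and no-cell wells; concentration-response curves fitted and classed.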
HT1080 IDH1KD tx: qHTS for induction of synthetic lethality in tumor cells producing 2HG: qHTS for the HT-1080-IDH1KD cell line; HT-1080 IDH1 knockdown viability, ATP luminescence, 48 h; Potency, µM (series often up to 46.1 µM), for inactives: top-dose activity, negative = toxicity, most hits filed as cytotoxic; 360,000 compounds, 2% hits; AID 686971, 2013;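 note: potency is the fitted concentration of half-maximal effect; 0% = DMSO wells and -100% = cell-free medium wells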
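HT-1080-IDH1KD cells (IDH1 knocked down), 750/well in RPMI with 5% FBS, treated with compound 48 h at 37 degrees C. Viability by CellTiter-Glo luminescence, normalised to DMSO and no-cell wells; concentration-response curves classed.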
DT40 TDP1 CPT: qHTS for Inhibitors of human tyrosyl-DNA phosphodiesterase 1 (TDP1): qHTS in cells in presence of CPT; chicken DT40 Tdp1-/-;hTDP1 cells + 20 nM CPT, ATP luminescence, 48 h; Potency, µM (titrated, usually from 46.2 µM), inactives show top-dose activity change, negative = growth inhibition, most hits filed as inhibitors; 420,000 compounds, 12% hits; note: potency is the fitted concentration of half-maximal effect; nearly all actives have a fitted effect of over 55% in size
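Chicken DT40 Tdp1-/- cells complemented with human TDP1, 400 cells/well, exposed to compounds plus 20 nM camptothecin for at least 48 h at 37 C; viability read as ATP content by CellTiter-Glo luminescence.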
12-LOX inh: Primary qHTS assay for inhibitors of human arachidonate 12S-lipoxygenase (ALOX12): Round 2; Polyunsaturated fatty acid lipoxygenase ALOX12 (Homo sapiens), P18054; purified 12hLO, xylenol orange hydroperoxide absorbance; Potency, µM (series often up to 108 µM), inactives show at the top dose activity change, negative = inhibition, actives largely listed as inhibitors; 580,000 compounds, 1.1% hits; AID 1671190, 2021; note: potency is the fitted concentration of half-maximal effect
Target sequence (P18054 whole entry, looked up): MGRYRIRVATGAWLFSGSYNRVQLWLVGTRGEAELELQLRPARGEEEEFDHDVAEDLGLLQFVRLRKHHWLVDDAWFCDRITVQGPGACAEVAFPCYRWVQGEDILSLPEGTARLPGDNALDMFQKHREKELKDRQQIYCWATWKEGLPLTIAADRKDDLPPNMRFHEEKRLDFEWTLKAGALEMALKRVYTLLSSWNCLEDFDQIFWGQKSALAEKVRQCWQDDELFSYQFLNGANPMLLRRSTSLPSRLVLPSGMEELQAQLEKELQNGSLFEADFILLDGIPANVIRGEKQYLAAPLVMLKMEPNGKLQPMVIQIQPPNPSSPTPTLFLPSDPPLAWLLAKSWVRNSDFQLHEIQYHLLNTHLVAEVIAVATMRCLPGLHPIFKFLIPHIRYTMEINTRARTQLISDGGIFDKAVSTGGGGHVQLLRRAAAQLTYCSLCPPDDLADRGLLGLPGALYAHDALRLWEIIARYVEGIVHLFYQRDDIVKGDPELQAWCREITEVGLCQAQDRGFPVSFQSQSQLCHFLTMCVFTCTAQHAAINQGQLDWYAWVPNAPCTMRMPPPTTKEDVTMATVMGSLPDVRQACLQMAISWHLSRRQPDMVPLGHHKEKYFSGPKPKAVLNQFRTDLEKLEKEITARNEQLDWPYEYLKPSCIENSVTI
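Purified human 12hLO (150 nM final) in 25 mM Hepes, 0.01% Triton X-100, pH 7.0 was preincubated 15 min at room temperature with compound. Then 40 uM arachidonic acid was added, 30 min. Hydroperoxide was read by Fe-XO absorbance ratio 573/405 nm.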
IL1B secr inh: qHTS for Inhibitors of Inflammasome Signaling: IL-1-beta AlphaLISA Primary Screen | THP-1 LPS/ATP IL-1B secretion, AlphaLISA, 16 h; hits give low values | AID 743279, 2014 | activity change, % at 57.5 µM | 360,000 compounds, 4.7% hits; in the data active = activity change below about -50%; inconclusive = mostly about -30% to -49%
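THP-1 cells pretreated 1 hr with compounds (up to 57.5 uM final), then stimulated with LPS (250 ng/mL final) plus ATP (1.25 mM final); secreted IL-1B measured by AlphaLISA after 16 hr, decreased signal indicating inhibition.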
DT40 TDP1 no CPT: qHTS for Inhibitors of human tyrosyl-DNA phosphodiesterase 1 (TDP1): qHTS in cells in absence of CPT; 420,000 compounds, 15% hits; Potency, µM (doses to about 46.2 µM), for inactives: at the top dose activity change, negative = growth inhibition, most hits filed as inhibitors; DT40 Tdp1-/- hTDP1 cells, no CPT, ATP luminescence, 48 h; AID 686978, 2013; note: potency is the fitted concentration of half-maximal effect; nearly all actives have a fitted effect of over 55% in size
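Chicken DT40 Tdp1-/- cells stably complemented with human TDP1 were seeded at 400 cells/well with DMSO in place of 20 nM camptothecin. After compound pinning, cells grew at least 48 hr at 37 °C; viability read by CellTiter-Glo luminescence.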
Starred values were filed as active, the others as inactive; ? = inconclusive; . = no result given; [ ] = remark or other dose. Unless noted, calls come from the whole dose curve; as a rule, active = well fitted curve in the direction sought with a large enough effect; inconclusive = small, poorly fitted or top-dose-only effect, or another doubt; inactive = no such curve, though single readings can be large; an effect the other way counts as inactive or inconclusive. Unless noted, % is set by controls: 0 for no effect and ±100 for the full control effect.

SMILES | HT1080-NT tox | HT1080 IDH1KD tx | DT40 TDP1 CPT | 12-LOX inh | IL1B secr inh | DT40 TDP1 no CPT
CCOc1ccccc1NC(=O)c1nn(C)c(=O)c2ccccc12 | . | . | . | -11% | . | .
O=C(Nc1nnc(-c2ccccc2Cl)o1)c1ccc(S(=O)(=O)N2CCCCCC2)cc1 | 4.1µM* | 8.2µM* | 4.6µM* | . | 43 | 5.8µM*
Cc1ccccc1NC(=O)CSc1nc(N)c2c3c(sc2n1)CSC(C)(C)C3 | ? | ? | 23µM* | -28% | 13 | ?
Cc1cccc2c(=O)c(-c3ccc4c(c3)OCO4)c(NC(=O)c3ccccc3F)oc12 | . | . | . | -6% | . | .
CC(C)(C)C(=O)N1CCN(c2nc3ccc(Br)cc3s2)CC1 | -12% | -6% | 16µM* | 8% | -2 | 16µM*
CN(Cc1ccccc1)S(=O)(=O)c1ccc2c(c1)OCCCO2 | . | . | . | 2% | . | .
CCOC(=O)c1cc(-c2ccc(C)cc2)n(CCC(=O)Nc2ccc(C(C)C)cc2)c1C | . | . | 5.2µM* | -12% | . | 5.2µM*
Cc1ccc(C)c(N2CCN(CCCNC(=O)c3cnn(-c4ccccc4Cl)c3C3CCN(C(=O)OC(C)(C)C)CC3)CC2)c1 | . | . | 4.6µM* | ? | . | 4.6µM*
N#Cc1cccc(/C=C2\CCOc3cc(Br)ccc3C2=O)c1 | . | . | . | 4% | . | .
CCCOc1ccc(C(CC(=O)c2ccc(C)cc2)S(=O)(=O)c2ccc(C)cc2)cc1 (centres undefined) | . | . | . | 2% | . | .
O=c1[nH]c2ccc(Br)cc2c(-c2ccccc2)c1CN1CCOCC1 | -5% | -8% | ? | -5%[57.4 µM] | -7 | ?
O=C(/C=C/c1cccs1)c1ccc(N2CCOCC2)cc1 | 1% | 2% | ? | -11% | -69* | ?
COc1ccccc1NS(=O)(=O)c1ccc2oc(SC(C)C(=O)N3CCNC3=O)nc2c1 (centres undefined) | -7% | -18% | 15µM* | 23% | ? | ?
COc1ccc(N2N=NN(C(C)C)C2=C(Cl)c2nnnn2-c2ccc(OC)cc2)cc1 | -7% | ? | 5.8µM* | ? | . | 8.2µM*
O=C(CSc1nc2ccccc2s1)NCCc1ccc(F)cc1 | . | . | . | 6% | . | .
Cc1ccc(C(=O)Nc2cc([N+](=O)[O-])ccc2C)cc1 | 2% | -1% | 4% | -10% | 42 | 8%
O=C(CSc1nc2cc(Cl)ccc2s1)N1CCC(Cc2ccccc2)CC1 | . | . | . | 5% | . | .
COc1cc(NC(=O)CSc2nc3nc(C)c(Cc4ccccc4)c(C)n3n2)cc(OC)c1 | . | . | 21µM* | -13% | . | 8.2µM*
CC(CCCN1CCCC1)Nc1ccnc2cc(Cl)ccc12 (centres undefined) | -16% | ? | ? | 9% | ? | 23µM*
FC(F)(F)c1cnc(/C=C/Nc2ccccc2Cl)c(Cl)c1 | -4% | 0% | -6% | ? | 17 | -10%
Cc1ccc2[nH]cc(/C=C/c3cc[n+](C)cc3)c2c1 | ? | ? | 4.1µM* | ? | -7 | 2.6µM*
COCCNC(=O)CSc1nnc(-c2ccc(C)cc2)c(-c2ccc(C)cc2)n1 | -7% | -12% | 26µM* | -14% | -26 | ?
CN1CCN(S(=O)(=O)c2ccc(SCCOc3ccc(Cl)cc3)nc2)CC1 | 2% | -1% | -89% | -20% | ? | 16µM*

Screens (PubChem)
